From PubChem
D2 ag-1 = activates the human D2 dopamine receptor. P14416. DiscoveRx PathHunter D2 beta-arrestin, luminescence, 90 min; 100% = 57 uM dopamine signal. activation, % (no concentration beside the values). actives 0.084% (n = 360,000). AID 624465; in the data active = activation above about 40%
Target sequence (P14416 whole entry, looked up): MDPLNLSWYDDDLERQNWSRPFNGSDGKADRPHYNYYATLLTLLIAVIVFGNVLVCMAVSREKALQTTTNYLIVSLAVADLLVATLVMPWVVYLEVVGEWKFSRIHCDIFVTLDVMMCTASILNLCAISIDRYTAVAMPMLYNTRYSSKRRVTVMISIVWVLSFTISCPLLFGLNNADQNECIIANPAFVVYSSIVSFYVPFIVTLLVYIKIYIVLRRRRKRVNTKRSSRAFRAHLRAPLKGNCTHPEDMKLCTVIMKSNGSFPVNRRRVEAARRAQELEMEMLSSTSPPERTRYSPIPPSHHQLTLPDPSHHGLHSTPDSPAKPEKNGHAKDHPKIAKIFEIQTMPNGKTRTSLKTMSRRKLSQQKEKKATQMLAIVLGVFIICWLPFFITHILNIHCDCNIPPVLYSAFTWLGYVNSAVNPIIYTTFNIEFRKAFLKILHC
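Agonist mode: compounds alone added to overnight-plated D2 PathHunter cells for 90 min at 37 C, with 57 uM final dopamine (EC100) defining full response. Beta-arrestin recruitment detected by chemiluminescent reagent, read after 1 h at ambient temperature.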
D2 PAM-1 = positively modulates the human D2 dopamine receptor allosterically | P14416 | actives 0.34% (n = 340,000) | AID 485347 | HEK293 T-REx D2, calcium flux, EC20 dopamine potentiation | potentiation, % at 10 µM;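 active = potentiation over 3 SD above the plate norm, cut at about 30% in these data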; note: 0% is about no effect
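Tetracycline-induced HEK293 T-REx cells force-coupled to calcium signalling expressed D2; compounds were pin-added after a 10 s baseline, read kinetically 180 s, then an EC20 dopamine challenge followed with a further 180 s calcium read.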
D2 PAM-2 = human D2 receptor positive allosteric modulation; potentiation, % (test concentration not listed); P14416; actives 0.23% (n = 360,000); DiscoveRx D2 beta-arrestin cells, luminescence, 90 min; 100% = 57 uM dopamine signal; in the data active = potentiation above about 50%
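PathHunter beta-arrestin assay in DiscoveRx D2 cells. Compounds were added with an EC20 of dopamine (50 nM final) for 90 min at 37 deg C. Luminescence was read 1 h after detection reagent, with 57 uM dopamine as the EC100 control.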
D2 ag-2 = D2 dopamine receptor (human) agonism; HEK293 T-REx D2 cells, calcium flux agonist mode; activation, % at 2 µM; actives 0.53% (n = 340,000); P14416;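 active = activation over 3 SD above normal in the single-dose calcium agonist read, cut at about 30% in these data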; note: 0% is about no effect
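Tetracycline-induced HEK293 T-REx cells with force-coupled D2 receptor, plated overnight at 30 C, loaded with no-wash calcium dye. After a 10 s baseline, compound was pin-added and calcium flux read kinetically for 180 s; calcium rises flagged agonists.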
D2 antag = antagonizes the human D2 dopamine receptor; actives 2% (n = 340,000); inhibition, % at 10 µM; HEK293 TREx D2 cells, calcium flux, dopamine EC80; AID 485344; in the data active = inhibition above about 30%; inactive = below that, where a call was filed; note: 0% is about no effect
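Calcium mobilization kinetics were recorded at 1 s intervals in tetracycline-induced HEK293 T-REx D2 cells, first for 180 s after compound addition and then 180 s after EC80 dopamine.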
* = called active by the depositor; ? = inconclusive; · = no result shown. Only some compounds are listed: those with a hit (about 2.4% of all), similar ones and a draw of the others.

SMILES	D2 ag-1	D2 PAM-1	D2 PAM-2	D2 ag-2	D2 antag
COc1ccc2ccccc2c1CNCCN1CCOCC1	2	5	-1	1	-8
COc1ccc(Cc2nc(-c3ccccn3)no2)cc1	-2	5	-1	1	34*
COc1ccc(/C=N/N(C(C)=O)c2nc(-c3ccc(C)cc3)cs2)cc1	-1	30*	18	-1	-21
O=C(C=Cc1ccc2c(c1)OCO2)OCC=Cc1ccc2c(c1)OCO2	3	·	-2	·	·
Oc1ccc2ccccc2c1CNn1cnnc1	1	-7	-3	0	33*
CC(CN1CCN(CCOCCO)CC1)CN1c2ccccc2Sc2ccc(Cl)cc21 (stereo unspecified)	3	·	-21	·	·
Cc1ccccc1-c1nc(CN2CCC(C(=O)NCc3ccccc3Cl)CC2)c(C)o1	·	·	·	4	·
N/C(Cc1ccc([N+](=O)[O-])cc1)=N\OC(=O)c1ccc(Br)o1	?	-5	132*	-1	-2
COc1ccccc1CNC(=O)c1cccc2c1C(=O)N(Cc1cccnc1)C2	-6	31*	-1	-1	-12
Cc1cc(NC(=O)CS(=O)(=O)c2ccc(F)cc2)no1	-3	7	-19	-1	-10
COc1ccc(-n2nc([N+](=O)[O-])c(=NCc3ccco3)n2O)cc1	?	7	?	0	17
CC1C(=O)C(C)C(c2cc(Cl)ccc2O)NC1c1cc(Cl)ccc1O (stereo unspecified)	-5	25	4	0	17
COc1ccc(C2OC[C@H]3O[C@H](O)[C@H](NC(C)=O)[C@@H](O)[C@@H]3O2)cc1 (stereo partly specified)	7	1	8	2	53*
CCCCN(C)CCN1C(=O)C2C(C(=O)Nc3cccc(OC)c3)C3C=CC2(O3)C1C(=O)NC1CCCCC1C (stereo unspecified)	1	6	-2	-2	5
Cc1cccc(C)c1NC(=O)C(=O)NCCCN1CCOCC1	-6	·	18	·	·
Cc1cc(C)nc(NC(C)(C)C(=O)O)n1	2	-17	-6	-1	32*
COc1cc(C=O)cc(Br)c1OCC(N)=O	-6	1	-9	-1	34*
O=C(O)c1cccc(N/N=C/c2cccc3ccccc23)c1	-1	47*	5	-1	-6
CC1CCCN(C(=O)c2ccc3c(c2)OCO3)C1 (stereo unspecified)	-7	-1	-13	0	6
COc1ccc(Nc2cc(C(=O)NCCCN3CCOCC3)c3ccccc3n2)cc1OC	-6	-5	-10	0	30*
COC(=O)c1ccc(Cl)cc1NC(=O)N1CC=C(c2c[nH]c3ccccc23)CC1	·	-4	·	3	·
OC(CCCN1CCCCC1)(c1ccccc1)c1ccccc1	-6	-28	-25	1	80*
O=C(NCCCc1ccccc1)c1ccc(F)cc1	0	4	-7	0	-10
O=C(O)CC1(CC(=O)N2CCOCC2)CCCC1	-3	36*	2	0	4
O=[N+]([O-])c1c(Nc2ccc(O)cc2)cc(Cl)c2nonc12	0	-4	-68	7	37*
SMILES	D2 ag-1	D2 PAM-1	D2 PAM-2	D2 ag-2	D2 antag
COc1cccc(CNc2nc(NC(C)C)nc3ccsc23)c1	-7	·	-17	·	·
Cc1sc(N/N=C/c2cccs2)nc1-c1ccccc1	?	-9	66*	0	-16
CCOC(=O)C1=C(CN2CCN(c3cccc(OC)c3)CC2)NC(=O)NC1c1ccc(OC)cc1 (stereo unspecified)	·	-15	·	3	·
CN1CCN(CCCC(=O)c2ccc(C3CCCC3)cc2)CC1	-5	-10	-16	1	-7
CC(C)N(C(C)C)S(=O)(=O)c1ccc(N2CCc3ccccc3C2)nc1	-5	-10	2	1	1
CCCN1C2CCCC1CC(NC(=O)c1ccc(Br)cc1)C2 (stereo unspecified)	0	-1	-15	1	-25
CCC(C)Oc1ccc(/C=C/c2[nH]c(=O)[nH]c(=O)c2[N+](=O)[O-])cc1OC (stereo unspecified)	-5	34*	-4	-1	-6
CCCCn1c(N)c(N(CC(C)C)C(=O)C2CC(=O)N(c3ccc4c(c3)OCCO4)C2)c(=O)[nH]c1=O (stereo unspecified)	-7	-4	-6	0	39*
CCOc1ccc(OCC)c(NC(=O)C2CCN(S(=O)(=O)c3ccc(Br)s3)CC2)c1	·	2	·	·	·
O=C(CCCn1cnc([N+](=O)[O-])n1)Nc1cccc(O)c1	1	6	4	2	35*
Cc1cccc(NC(=S)NC2CC3CCCC(C2)N3Cc2cccs2)c1 (stereo unspecified)	1	-22	-30	1	77*
CC1CCC(NC(=O)C2(C)Cc3ccccc3C(=O)N2Cc2ccc(Cl)cc2)CC1 (stereo unspecified)	·	10	·	4	·
CC(C)CCNC(=O)CCn1c(=O)c2cccn2c2cccnc21	·	-4	·	-2	·
COc1ccc(N2CCN(CC(=O)c3ccc(Cl)cc3)CC2)cc1	-2	5	-11	2	12
O=C(CN1CCCC1)Nc1cc(C(F)(F)F)ccc1Cl	-6	-20	-13	-2	82*
Cc1cccc(NC(=O)CCS(=O)(=O)c2ccc3c(c2)NC(=O)CS3)n1	0	-3	-6	0	39*
NC(=S)N/N=C/c1cccc(O)c1O	2	-2	16	0	-6
Cc1ccccc1Cn1cnc2c(NS(C)(=O)=O)c(C)c(C)cc21	1	-5	-3	0	35*
Cc1ccccc1NC(=O)Cc1nc(COC(=O)CNS(=O)(=O)c2cccc(Br)c2)cs1	-1	-8	-5	0	35*
Cc1ccc(N2CCn3c2nc2c3c(=O)n(CCCc3ccccc3)c(=O)n2C)cc1	·	-2	·	-1	·
O=C(NC1CCCCCCC1)c1cccnc1	-3	-2	-16	0	-1
CCC1CCCCN1CCCNC(=O)c1cc2c(=O)oc3ccc(C)cc3c2s1 (stereo unspecified)	3	-2	-24	1	36*
CCN(CCO)C(=S)Nc1cc(S(=O)(=O)N(C)C)ccc1C	-3	-24	-11	2	51*
O=c1c2ccccc2n2nnnc2n1-c1ccccc1	-2	32*	-8	1	13
